Bioassay records: PubChem BioAssay, National Center for Advancing Translational Sciences (NCATS)
This excerpt belongs to a sample that is enriched for hits.
Sm TGR inh: inhibitors of Schistosoma mansoni thioredoxin glutathione reductase. Potency, µM (series often up to 114 µM), for inactives: top-dose activity change, negative = inhibition, usual class: inhibitors. Q962Y6. 3% of 360,000 active. purified TGR, DTNB reduction, TNB absorbance 405 nm; also: potency is read from the fitted curve at half-maximal effect; % is scaled to controls: 0 for no effect and ±100 for the full control effect; nearly all actives have a fitted effect of over 60% in size
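First, TGR (20 nM dispensed) and NADPH were mixed with compound. Second, a 15 min room-temperature incubation followed. Third, further NADPH and then DTNB were added to start the reaction. Finally, TNB absorbance was monitored kinetically.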
Cycloheximide cs: affects cycloheximide protein synthesis inhibition readout, counter-screen | cell reporter, cycloheximide protein synthesis inhibition counterscreen | max response, % | 12% of 300,000 active | AID 2314; in the data active = max response mostly above about 13%, no sharp cut-off; inactive = mostly below about 14%; also: read at 38.3 µM for the half of the compounds with a filed dose; 0% is about no effect
TbPYK inhibitor: blocks Trypanosoma brucei pyruvate kinase. Q57TT1. TbPYK enzyme, Kinase-Glo Plus ATP luminescence, 45 min. Potency, µM (highest dose often 76.8 µM), without a hit: top-dose activity, negative = inhibition, most hits filed as inhibitors. 0.12% of 410,000 active; also: potency is read from the fitted curve at half-maximal effect; % is scaled to controls: 0 for no effect and ±100 for the full control effect; nearly all actives have a fitted effect of over 50% in size
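Glycolytic pyruvate kinase of T. brucei was incubated with substrate, test compound and 130 uM ADP for 45 minutes at room temperature. Luminescent Kinase-Glo Plus signal was measured after 10 minutes.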
Shiga inhibitor: Shiga toxin inhibition; Vero cells, Shiga toxin protein synthesis inhibition reporter; inhibition, % at 38.7 µM; 9.2% of 290,000 active; in the data active = inhibition mostly above about 28%, no sharp cut-off; inactive = mostly below about 43%; also: 0% is about no effect
LmPK inh: inhibitors of Leishmania mexicana pyruvate kinase | Q27686 | purified LmPK, Kinase-Glo ATP luminescence, 1 h | Potency, µM (doses to about 57.5 µM), for inactives: at the top dose activity change, negative = inhibition, most hits filed as inhibitors | 0.37% of 290,000 active | AID 1721; also: potency is read from the fitted curve at half-maximal effect; % is scaled to controls: 0 for no effect and ±100 for the full control effect
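Purified LmPK (0.1 nM) converted ADP (0.1 mM) to ATP with PEP (0.5 mM) in imidazole buffer pH 7.2 with KCl and MgCl2, 1 h at room temperature. ATP was read by Kinase-Glo luminescence; data normalized to uninhibited and no-enzyme controls.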
FBPA Giardia inh: inhibitors of Giardia lamblia fructose-1,6-bisphosphate aldolase; Potency, µM (titrated, usually from 59.6 µM), without a hit: top-dose activity, negative = inhibition, hits mostly inhibitors; 0.71% of 290,000 active; A8B2U2; purified Giardia FBPA; AID 2451; also: potency is read from the fitted curve at half-maximal effect; % is scaled to controls: 0 for no effect and ±100 for the full control effect; nearly all actives have a fitted effect of over 55% in size
Target sequence (A8B2U2 whole entry, looked up): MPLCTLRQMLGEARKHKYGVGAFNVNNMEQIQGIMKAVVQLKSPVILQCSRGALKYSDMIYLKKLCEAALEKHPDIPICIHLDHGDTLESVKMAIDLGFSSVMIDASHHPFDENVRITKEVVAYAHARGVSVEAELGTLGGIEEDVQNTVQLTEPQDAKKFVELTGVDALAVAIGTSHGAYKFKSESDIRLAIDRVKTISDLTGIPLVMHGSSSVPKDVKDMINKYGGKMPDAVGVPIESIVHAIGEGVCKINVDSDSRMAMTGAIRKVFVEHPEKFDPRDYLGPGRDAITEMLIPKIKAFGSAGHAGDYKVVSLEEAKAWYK
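40 nM FBPA preincubated 10 min at RT with compound (up to 57.5 uM final), then substrate plus GAPDH/TPI/NAD/arsenate coupling and diaphorase/resazurin added. Fluorescence read after 20 min at RT, 525/598 nm.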
Starred values were filed as active, the others as inactive; [ ] = another dose, or the depositor's remark. Unless noted, calls follow the shape of the dose curve; as a rule, active = well fitted curve in the direction sought with a large enough effect; inconclusive = small, poorly fitted or top-dose-only effect, or another doubt; inactive = no such curve, though single readings can be large; an effect the other way counts as inactive or inconclusive.

For N/C(Cc1cccc2ccccc12)=N\OC(=O)c1cccs1 the results were Sm TGR inh -22.7%, Cycloheximide cs -1.7, TbPYK inhibitor 2.9%, Shiga inhibitor -2.0, LmPK inh -0.6% and FBPA Giardia inh -23.4%.
Cc1ccc(/C=C2/CNC/C(=C\c3ccc(C)cc3)C2=O)cc1 was read as Cycloheximide cs 67.4*, Shiga inhibitor 86.1* and FBPA Giardia inh -6.9%.
Screening CC(C)NC(=O)NC(=O)COC(=O)c1cc(S(=O)(=O)N2CCCCC2)ccc1N1CCOCC1 returned Sm TGR inh 8.6%, Cycloheximide cs 12.3*, TbPYK inhibitor -6.5%, Shiga inhibitor 43.8* and LmPK inh -2.2%.
CC(=O)Oc1ccc2c(c1)CCC1C2CC[C@]2(C)C(=O)CCC12 (stereo not given in full) was read as FBPA Giardia inh -4.6%.
O=C1NC(=O)C(=Cc2ccco2)S1 was read as TbPYK inhibitor -9.2%.
`Cc1cccc(OCCNc2cc(N3CCN(C)CC3)ccc2[N+](=O)[O-])c1` gave Sm TGR inh -5.7%, Cycloheximide cs -2.6, TbPYK inhibitor 15.6%, Shiga inhibitor -14.0, LmPK inh 0.1% and FBPA Giardia inh 5.8%.
`O=C(/C=C/NCC(=O)c1ccccc1)c1ccc(Br)cc1` gave Sm TGR inh 20µM*, Cycloheximide cs 12.6, TbPYK inhibitor 0.3%, Shiga inhibitor 45.4*, LmPK inh 3.8% and FBPA Giardia inh -0.7%.
`COc1ncnc2sc(-c3ccccc3)cc12` gave Sm TGR inh -2.8%, Cycloheximide cs 66.1*, TbPYK inhibitor inconclusive, Shiga inhibitor 81.8, LmPK inh 12.6µM* and FBPA Giardia inh 3.7%.
Screening CCOc1cccc2sc(Nc3nc4ccc(NC(C)=O)cc4s3)nc12 returned Sm TGR inh 2.2%, Cycloheximide cs 27.4*, TbPYK inhibitor -8.3%, Shiga inhibitor 57.8*, LmPK inh 0.9% and FBPA Giardia inh -9.7%.
O=C(NCCc1ccccn1)c1ccc2nc(Cc3ccccc3F)oc2c1 was read as Sm TGR inh -2.5%, Cycloheximide cs 62.1*, TbPYK inhibitor 3.3%, Shiga inhibitor 105.1* and LmPK inh -12.0%.
Screening Cc1nc2cc(-c3ccccc3)[nH]n2c(=O)c1C returned Sm TGR inh 4.0%, Cycloheximide cs 34.1*, TbPYK inhibitor -2.6%, Shiga inhibitor 63.0*, LmPK inh -3.1% and FBPA Giardia inh -6.7%.
`CC1=CC(=NOC(=O)/C=C/c2ccccc2)C=C(C)C1=O` gave Sm TGR inh -25.7%, Cycloheximide cs 12.6*, TbPYK inhibitor 2.5%, Shiga inhibitor 22.8, LmPK inh 1.5% and FBPA Giardia inh inconclusive.
For CC(C)Sc1nc(N)c2c3c(sc2n1)CN(C)CC3 the results were Sm TGR inh -21.4%, Cycloheximide cs 15.6*, TbPYK inhibitor 4.8%, Shiga inhibitor 20.7, LmPK inh -3.2% and FBPA Giardia inh -16.6%.
CC(=O)Nc1ccc(-c2csc(Nc3ccccn3)n2)cc1 was read as Sm TGR inh 8.4%, Cycloheximide cs 48.3*, TbPYK inhibitor -8.7%, Shiga inhibitor 52.1*, LmPK inh -1.9% and FBPA Giardia inh -3.4%.
For CCOC(=O)c1ccc(NC(=O)Nc2ccc3snnc3c2)cc1 the results were Sm TGR inh -6.8% and TbPYK inhibitor -12.5%.
Screening O=C(NC(=S)Nc1ccc(O)cc1)C1CCCC1 returned Sm TGR inh inconclusive and TbPYK inhibitor 0.6%.
For CCCc1nnc(-c2ccc(OC)cc2)o1 the results were Sm TGR inh 1.4%, Cycloheximide cs 34.2*, TbPYK inhibitor 0.6%, Shiga inhibitor active, LmPK inh -0.7% and FBPA Giardia inh 1.4%.
Screening C/C(CC(=O)Nc1ccccc1Br)=N\NC(=O)C(=O)N1CCCC1 returned Sm TGR inh 1.2%, Cycloheximide cs 7.5, TbPYK inhibitor 1.8%, Shiga inhibitor -4.4, LmPK inh -1.9% and FBPA Giardia inh 11.0%.
Screening O=C(Nc1ccc(N2C(=O)C3CCCCC3C2=O)cc1Cl)c1cccs1 (stereo not given) returned Sm TGR inh 7.1%, Cycloheximide cs 18.2*, TbPYK inhibitor -0.6%, Shiga inhibitor 31.0, LmPK inh 6.3% and FBPA Giardia inh -0.6%.
For CSc1nc(N)c(C(=O)NC2CCCCC2)s1 the results were Sm TGR inh -1.5%, Cycloheximide cs 38.3*, TbPYK inhibitor -1.0%, Shiga inhibitor 74.8*, LmPK inh 0.7% and FBPA Giardia inh 0.8%.
For CCC(Cc1ccccc1)NC(=O)C1CCN(S(=O)(=O)c2ccc3c(c2)CC(C)N3C(C)=O)CC1 (stereo not given) the results were Sm TGR inh -13.1%, Cycloheximide cs -0.7, TbPYK inhibitor -0.8%, Shiga inhibitor 0.9, LmPK inh -3.8% and FBPA Giardia inh 8.0%.
`COCCCNC(=S)NNC(=O)c1ccc2c(c1)OCO2` gave Sm TGR inh inconclusive, Cycloheximide cs 0.4, TbPYK inhibitor 2.6%, Shiga inhibitor -1.1, LmPK inh -3.9% and FBPA Giardia inh -4.9%.
For Cc1ccc(C2=CC(c3ccc(C)cc3)n3ncnc3N2)cc1 (stereo not given) the results were TbPYK inhibitor -11.7%.
`CCOC(=O)c1c(C)[nH]c(C)c1S(=O)(=O)N(C)CC(=O)Nc1ccc(OC)cc1` gave Sm TGR inh 41.5% and TbPYK inhibitor -2.5%.
C/C(CC(=O)Nc1ccc(Cl)cc1Cl)=N\NC(=O)C(=O)N1CCCC1 was read as Sm TGR inh 0.2%, Cycloheximide cs 4.0, TbPYK inhibitor 1.7%, Shiga inhibitor 17.9, LmPK inh 6.5% and FBPA Giardia inh -9.0%.
C/C=C(\C)C(=O)NCCN1C2=NC[C@@H](Cc3ccccc3)N2C[C@H]1Cc1ccc(O)cc1 was read as Sm TGR inh -0.5%, Cycloheximide cs 1.4, TbPYK inhibitor -3.4%, Shiga inhibitor -8.0, LmPK inh 2.1% and FBPA Giardia inh 7.6%.
O=C(CCn1cnc2ccccc21)N/N=C/c1ccccc1O was read as Sm TGR inh -1.2%, Cycloheximide cs 24.0*, TbPYK inhibitor 3.6%, Shiga inhibitor 60.2*, LmPK inh -0.8% and FBPA Giardia inh -22.7%.
O=C(Oc1ccccc1N1C(=O)CCC1=O)c1ccco1 was read as Sm TGR inh -27.1%, Cycloheximide cs 0.7, TbPYK inhibitor -1.1%, Shiga inhibitor -9.3, LmPK inh 6.4% and FBPA Giardia inh -23.7%.
For CCCc1cc(C(=O)Nc2cc(C)on2)no1 the results were Sm TGR inh -8.6%, Cycloheximide cs 13.4*, TbPYK inhibitor 4.1%, Shiga inhibitor 60.5, LmPK inh 8.1% and FBPA Giardia inh -0.1%.
Cc1ccc(Cn2ncc(Cl)c(Cl)c2=O)cc1 was read as Sm TGR inh 3.55µM*, Cycloheximide cs 10.9, TbPYK inhibitor 0.4%, Shiga inhibitor 37.6, LmPK inh -0.1% and FBPA Giardia inh 1.5%.
